# Test results reported in PubChem BioAssay (NCATS).
# Results filed as inconclusive are left out. Where a call stands in place of a potency, no number is given. Calls of active or inactive are those of the source. Calls come from the whole dose curve; as a rule, active = well fitted inhibition curve with a large enough effect; inconclusive = small, poorly fitted or top-dose-only effect; inactive = flat fitted curve, though single readings scatter. Where a SMILES comes first, the peptide text is derived from it. Bridges are numbered along the chain shown (N, C = ends).
# Assay: P-glycoprotein substrates identified in KB-8-5-11 adenocarcinoma cell line, qHTS therapeutic library screen (AID 1346987); note: nearly all actives have a fitted effect of over 65% in size
# Settings: KB-8-5-11 (P-gp overexpressing) viability, CellTiter-Glo, 72 h; series mostly up to 44.5 µM
# From the text: The ATP-binding cassette transporters P-glycoprotein (P-gp) is known to limit brain penetration of many chemotherapy drugs. […] As such, we developed a high-throughput screen (HTS) to identify substrates of P-gp from a series of chemical libraries including the National Center for Advancing Translational Sciences Pharmaceutical Collection NPC, 2,816 compounds), testing a total of 10,804 compounds, most of which have known mechanisms of action. We used the CellTiter-Glo viability assay to test library compounds against the parental KB-3-1 human cervical adenocarcinoma cell line and the colchicine-selected sub-line KB-8-5-11 that over-expresses P-gp. KB-8-5-11 cells were also tested in the presence of a P-gp inhibitor (tariquidar) to assess reversability of transporter-mediated resistance. Of the tested compounds, a total of 90 P-gp substrates were identified including 55 newly identified P-gp substrates. Substrates were confirmed using an orthogonal killing assay against HEK-293 cells transfected with P-gp. As exemplars, we confirmed that […] (cyclin-dependent kinase inhibitor); AT9283, (Janus kinase 2/3 inhibitor); ispinesib (kinesin spindle protein inhibitor); gedatolisib (PKI-587, phosphoinositide 3-kinase/mammalian target of rampamycin inhibitor); GSK-690693 (AKT inhibitor); and KW-2478 (heat shock protein 90 inhibitor) were substrates , and direct ATPase stimulation was assessed. ABCG2 was also found to confer high levels of resistance to AT9283, GSK-690693 and gedatolisib, while ispinesib, AT7519 and KW-2478 were weaker substrates.
# The HeLa derivative cell line, KB-3-1, and its colchicine-selected, P-gp-overexpressing subline, KB-8-5-11 were maintained in DMEM with 10% FCS and Pen/Strep with glutamine at 37 degree C in 5% CO2. For KB-8-5-11 cells, colchicine was added to the medium at a concentration of 100 ng/mL. HEK-293 cells transfected with empty vector (pcDNA) or vector containing human ABCB1 (MDR-19) or ABCG2 (R-5) have been described previously (Robey, Lin, Qiu, Chan & Bates, 2011) and were maintained in EMEM supplemented with 10% FCS, Pen/Strep and glutamine with 2 mg/ml G418 to select for the expression of the transporter. Cultures were confirmed to be free of mycoplasma infection using the MycoAlert Mycoplasma Detection Kit (Lonza, Walkersville, MD). For the screen, assay medium was identical to culture medium except for KB-8-5-11 where colchicine was excluded from the medium.
# All cell lines were plated into 1536-well plates at 500 cells/well in 5 uL media. Compounds were then pinned in dose-response using a 1536-head pin tool (Kalypsis, San Diego, CA) and plates were incubated at 37 degree C in 5% CO2 for an additional 72 h. CellTiter-Glo reagent (Promega) was dispensed into the wells, incubated for 5 min and luminescence was read on a ViewLux instrument (Perkin-Elmer). Cytotoxic compounds were defined as those that yielded a curve class of -1.1, -1.2, -2.1, -2.2, -2.3, or -2.4, a maximum response of >50% and an AC50 of < 10 uM. Cherry-picked hits from screening analysis were tested with both the KB pair of cell lines, and the pcDNA (empty vector control) and MDR-19 (P-gp overexpressing) pair were tested, in the absence and presence of tariquidar.
# Potency is the fitted concentration of half-maximal effect.
row,SMILES,Potency
1,Cn1nnnc1SCC1=C(C(=O)O)N2C(=O)[C@@H](NC(=O)[C@H](OC=O)c3ccccc3)[C@H]2SC1,inactive
2,CC(=O)O[C@H]1C[C@@](O)(C(C)C)[C@@H]2[C@@H](OC(=O)c3ccc(O)cc3)CC(C)=CC[C@@]12C,inactive
3,O=C(NCC1CCN(Cc2cccc(Cl)c2)CC1)[C@@H]1CCCN(c2ncnc3c2nc2n3CCCC2)C1,inactive
4,Fc1ccc(-c2nc(C3CCNCC3)sc2-c2ccnc(NC3CC3)n2)cc1,13 µM (active)
5,CC(C)n1nc(C#Cc2ccccc2)c2c(N)ncnc21,16.4 µM (active)
6,C/C=C/C=C/C=C/C(=O)O[C@@H]1C=C2COC(=O)[C@]2(O)[C@@]2(C)CCCC(C)(C)[C@H]12,inactive
7,C=C1CCN([C@H](C)[C@](O)(Cn2cncn2)c2ccc(F)cc2F)CC1,inactive
8,C=C1/C(=C/C=C2\CCC[C@@]3(C)C2CCC3[C@H](C)/C=C/[C@@H](O)C2CC2)C[C@@H](O)C[C@@H]1O (stereo not given in full),inactive
9,COc1cc2nc(C3CC3)nc(N3CCN(c4ccccc4OC)CC3)c2cc1OC,20.6 µM (active)
10,C[C@]12CC[C@@H]3c4ccc(O)c(O)c4CC[C@H]3[C@@H]1CCC2=O,inactive
11,CN1CCC(NC(=O)c2cc(-c3c(O)cc(O)cc3Oc3ccc([N+](=O)[O-])cc3)on2)CC1,11.6 µM (active)
12,NC(N)=NC(=O)c1cnn(-c2cccc3ncccc23)c1C1CC1,inactive
13,COC(=O)c1sccc1S(=O)(=O)Nc1ccc(Nc2ccccc2)cc1OC,inactive
14,CC1=CC2/C=C(\C)CCC(O)C/C=C/C(=O)OC23C(=O)NC(CC(C)C)C3C1C (stereo not given),inactive
15,c1cc(-c2cnn3cc(-c4ccc(N5CCNCC5)cc4)cnc23)c2cccnc2c1,5.17 µM (active)
16,CC(C)=C[C@@H]1[C@H](CO[C@@H]2O[C@H](CO)[C@@H](O)[C@H](O)[C@H]2O)C1(C)C,inactive
17,COc1ccc(NC(=O)c2ccc(-c3ccc(C(=N)N)cc3C)cc2)cc1N1CCN(C)CC1,inactive
18,Cc1ccccc1CN1CCn2c1nc1c(c2=O)CN(Cc2ccccc2)CC1,inactive
19,Nc1nc2c(ncn2C2OC3COP(=O)(O)OC3C2O)c(=O)[nH]1 (stereo not given),inactive
20,O=C([C@@H](Cc1cccc(C(F)(F)F)c1)NS(=O)(=O)c1cc(F)c2c(c1)CCNC2)N1CCCC1,inactive

row,SMILES,Potency
1,COc1ccnc(CS(=O)c2nc3cc(OC(F)F)ccc3[nH]2)c1OC (stereo not given),inactive
2,CC(=O)O[C@@]12CO[C@@H]1C[C@H](O)[C@@]1(C)C(=O)[C@H](O)C3=C(C)[C@@H](OC(=O)[C@H](O)[C@@H](NC(=O)OC(C)(C)C)c4ccccc4)C[C@@](O)([C@@H](OC(=O)c4ccccc4)C12)C3(C)C (stereo not given in full),0.126 µM (active)
3,NCCCC[C@H](NC(=O)[C@@H]1CCCN1C(=O)[C@@H]1CSSC[C@H](NC(=O)CNC(=O)CNC(=O)CN)C(=O)N[C@@H](Cc2ccc(O)cc2)C(=O)N[C@@H](Cc2ccccc2)C(=O)N[C@@H](CCC(N)=O)C(=O)N[C@@H](CC(N)=O)C(=O)N1)C(=O)NCC(N)=O (H-GGGCYFQNCPKG-NH2; disulfide 4-9),inactive
4,OC[C@H]1O[C@@H](OC/C=C/c2ccc(O)cc2)[C@H](O)[C@@H](O)[C@@H]1O,inactive
5,CCNC1(C(N)=O)CCN(c2ncnc3c2nc(-c2ccccc2Cl)n3-c2ccc(Cl)cc2)CC1,inactive
6,CC#C[C@@H](CC(=O)O)c1ccc(OCc2cccc(-c3ccc(C(F)(F)F)cc3)c2)cc1,inactive
7,Cn1ncnc1[C@@H]1c2n[nH]c(=O)c3cc(F)cc(c23)N[C@H]1c1ccc(F)cc1,inactive
8,COc1cc2nc(N3CCN(C(=O)COc4c(OC)cccc4C(C)C)CC3)nc(N)c2cc1OC,inactive
9,O=C(CCl)Nc1cccc(NC2=NS(=O)(=O)c3ccccc32)c1,18.4 µM (active)
10,CC(=O)O[C@@H]1CC2C(C)(C)C(=O)C=C[C@]2(C)C2CC[C@@]3(C)[C@H](c4ccoc4)OC(=O)[C@H]4O[C@]43[C@@]21C (stereo not given in full),inactive
11,O=C(NC1CCC1)c1ccc(C#Cc2cccc(F)c2)nc1,inactive
12,CCCc1cc(C)n(C)c(=O)c1CN(C)C(=O)c1cc(-c2ccc(N3CCN(C(C)C)CC3)nc2)cc2c1cnn2C(C)C,inactive
13,CCOC(=O)c1cnc2ccc(-c3cncc(NS(=O)(=O)c4ccccc4)c3)cn12,4.11 µM (active)
14,CN(C)C(=O)Nc1cccc(-c2ccc(N(C)C)cc2)c1,inactive
15,Cc1cc(C)c(-n2cc(C)c3c(Cl)nc(C)nc32)c(C)c1,inactive
16,CCC(=O)OCC(=O)[C@@]1(OC(=O)CC)[C@H](C)C[C@H]2[C@@H]3CCC4=CC(=O)C=C[C@]4(C)[C@@]3(F)[C@@H](O)C[C@@]21C,inactive
17,COC[C@H](c1ccc(C(F)(F)F)cc1)N1CCN(C2(C)CCN(C(=O)c3c(C)ncnc3C)CC2)C[C@H]1C,inactive
18,CC(C)C[C@@H](C(=O)N[C@@H](Cc1ccc(OCc2ccccc2)cc1)C(=O)NC(C)(C)C)N(C)Cc1ccc(C(C)(C)C)cc1,inactive
19,NC(=O)C[C@@H](N)C(=O)O,inactive
20,Cn1nc(C(C)(C)C)cc1C(=O)N[C@@H](Cc1cccc(Cl)c1)C(=O)NCC#N,inactive
